Screening results: PubChem BioAssay, NMMLSC
AGP1-GFP MLPCN – modulators of AGP1-GFP expression in yeast TOR pathway, primary screen, cell-based, multiplex flow cytometry, S. cerevisiae, MLPCN library; 3 h; GFP as percent of DMSO wells; GFP response vs DMSO, % at 10 µM; 320,000 compounds, 0.02% hits;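 active = GFP response relative to DMSO above a set limit, near screen average plus 3 SD, cut at about 150% in these data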;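 also: median GFP channel fluorescence of the gated AGP1 strain per well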
CIT2-GFP yeast – modulators of CIT2-GFP expression in yeast, primary screen, S. cerevisiae, GFP fusion, multiplex flow cytometry, MLPCN library; S. cerevisiae CIT2-GFP strain, 3 h; 100 means same as DMSO wells; GFP response vs DMSO, % at 10 µM; 320,000 compounds, 0.065% hits;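 active = GFP response relative to DMSO above a set limit, near the screen mean plus 3 SD, cut at about 150% in these data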;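 also: ratio of well median GFP fluorescence to mean of DMSO wells on the plate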
LAP4 TOR yeast – modulators of LAP4-GFP expression in yeast, primary screen, S. cerevisiae, multiplex flow cytometry, MLPCN library | 3 h; median GFP as percent of DMSO wells | GFP response vs DMSO, % at 10 µM | 320,000 compounds, 0.34% hits;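 active = GFP response vs DMSO above a set limit, about the screen mean plus 3 SD, cut at about 150% in these data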
MEP2 TOR yeast – modulators of MEP2-GFP levels in yeast, primary screen, S. cerevisiae, multiplex flow cytometry, MLPCN library; GFP response vs DMSO, % at 10 µM; AID 2016, 2009; S. cerevisiae MEP2-GFP strain, 3 h; 100% = DMSO control level; 330,000 compounds, 0.51% hits;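 active = GFP response versus DMSO above a set limit, roughly screen mean plus 3 SD, cut at about 180% in these data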;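 also: median GFP fluorescence of the barcode-gated MEP2-GFP cells per well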
Efflux pump mplx – inhibitors of Candida efflux pumps in yeast, primary screen, S. cerevisiae, Nile Red, multiplex. S. cerevisiae Candida pump triplex. inhibition, % at 10 µM. AID 485275, 2010. 330,000 compounds, 0.44% hits;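 active = plate passing quality check with inhibition over a set limit, or well fluorescence over plate mean plus 4 SD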;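 also: Nile Red retained in pooled yeast measured as flow cytometry median fluorescence; 0% = buffer negative control and 100% = Enniatin B positive control; higher means more Nile Red kept so more efflux inhibition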
RPL19A TOR yeast – RPL19A-GFP expression modulators in yeast, primary screen, cell-based, S. cerevisiae, multiplex flow cytometry, MLPCN; S. cerevisiae RPL19A-GFP strain, 3 h; hits give low values; percent response vs DMSO, % at 10 µM; 330,000 compounds, 0.3% hits;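 active = percent response vs DMSO below 50%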;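 also: median channel GFP fluorescence of the barcoded RPL19A-GFP strain; ratio of sample median GFP to plate DMSO average so 100% = DMSO; lower means less RPL19A-GFP as with rapamycin TOR inhibition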
LAP4 cherry2 – LAP4-GFP expression modulators in yeast, confirmation, cell-based, second cherry pick, flow cytometry | S. cerevisiae LAP4-GFP strain, 3 h | GFP response vs DMSO, % at 10 µM | 590 compounds, 20% hits | shares compounds with LAP4 TOR yeast;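 active = GFP signal as percent of the solvent control above about 150%, meaning raised reporter expression, limit read from the data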;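 also: ratio of well median GFP fluorescence to plate DMSO mean so 100% = DMSO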
MEP2 cherry2 – modulators of MEP2-GFP levels in yeast, confirmation, S. cerevisiae, flow cytometry GFP, second cherry picks; shares compounds with LAP4 TOR yeast; S. cerevisiae MEP2-GFP strain, 3 h; GFP response vs DMSO, % at 10 µM; 590 compounds, 10% hits; AID 2622, 2010;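 active = GFP signal above 150% of the solvent control wells, that is a rise of more than half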;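 also: median channel GFP fluorescence of all gated yeast cells per well; ratio of median GFP to plate DMSO average so 100% = DMSO level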
RPL19A-GFP pick2 – RPL19A-GFP modulators in TOR pathway yeast, confirmation, cell-based, S. cerevisiae, flow cytometry, second cherry pick | shares compounds with LAP4 TOR yeast | 590 compounds, 3% hits | GFP response vs DMSO, % at 10 µM | S. cerevisiae RPL19A-GFP strain, 3 h; hits give low values; 100% means same as DMSO wells;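 active = under 65% GFP response relative to DMSO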;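 also: median GFP channel fluorescence per well over the all cells gate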
CIT2 GFP CP2 – modulators of CIT2-GFP expression in yeast, confirmation, flow cytometry, second cherry pick, single plex | shares compounds with LAP4 TOR yeast | S. cerevisiae CIT2-GFP strain, 3 h; DMSO control wells read 100% | GFP response vs DMSO, % at 10 µM | 590 compounds, 8% hits | AID 2624, 2010;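 active = GFP response vs DMSO above about 150%, limit read from the data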;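 also: median green fluorescence per well over all gated yeast cells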
AGP1 GFP CP2 – AGP1-GFP expression modulators, hit retest, confirmation, cell-based, flow cytometry, S. cerevisiae, cherry pick set 2. AID 2643, 2010. 590 tested, under 10 active. percent response vs DMSO, % at 10 µM. shares compounds with LAP4 TOR yeast. S. cerevisiae AGP1-GFP strain, 3 h;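 active = over 150 percent of DMSO response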;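 also: median GFP channel fluorescence over all cells without mother daughter split; sample median GFP divided by mean DMSO control so 100% equals DMSO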
Yeast autofluor – compound autofluorescence in yeast s288c, dose response, artefact control for yeast TOR pathway GFP screen, s288c strain; shares compounds with LAP4 TOR yeast; fluorescence change (kMESF span) at 33 µM; S. cerevisiae s288c, 520 nm autofluorescence, flow cytometry, 3 h; hits give high values; zero means same as solvent-only cells; AID 2757, 2010; 610 tested, under 10 active;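 active = fluorescence span over the dose series, or activity score, above about 33, limit read from the data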
s288c autofl DR – autofluorescence of compounds in yeast s288c, dose response, artefact control for yeast TOR pathway GFP screen, primary hits, KU SAR, s288c parental | shares compounds with LAP4 TOR yeast | S. cerevisiae s288c parental, compound autofluorescence, flow cytometry, 3 h | fluorescence change (span) at 33 µM | 110 tested, under 10 active | AID 488829, 2010;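 active = fluorescence change span, or the activity score built from it, above 25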
TORC1 bypass gr – wild-type yeast growth inhibition sparing TORC1 bypass cells, mechanism study for yeast TOR pathway GFP screen, BY4741 wild type, TORC1 bypass strain | growth rating (0-3) at 30 µM | 120 tested, under 10 active | AID 504456, 2011 | S. cerevisiae BY4741 spot growth rating, 48-72 h; hits give low values | shares compounds with LAP4 TOR yeast;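 active = growth rating at most 1 for wild type yeast while the TORC1 bypass strain still grows fully, rated 3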
* marks the source's active call; other numbers are inactive results; · = not tested or not shown. Rows were chosen to be rich in hits. Some 1.3% of all compounds tested hit in one or more screens of this group.

SMILES	AGP1-GFP MLPCN	CIT2-GFP yeast	LAP4 TOR yeast	MEP2 TOR yeast	Efflux pump mplx	RPL19A TOR yeast	Yeast autofluor	others
N#C/C(=C(/O)C(Cl)c1ccccc1)c1nc2ccccc2s1 (stereo not given)	89.0	83.9	98.8	85.7	0.0	93.9	·
COC(=O)CCS(=O)(=O)c1nc(-c2ccccc2)cc(C(F)(F)F)n1	148.8	102.0	155.7*	183.4*	-0.1	101.3	1.02	s288c autofl DR=0.08;TORC1 bypass gr=3
O=C(Nc1ccccc1N1CCN(C(=O)c2ccc(Cl)cc2)CC1)c1ccc([N+](=O)[O-])o1	96.7	81.9	114.5	103.2	0.0	94.5	·
Fc1ccc(Nc2nc(-c3cccnc3)cs2)cc1	74.0	91.6	101.5	149.1	0.0	59.1	·	LAP4 cherry2=100.0;MEP2 cherry2=101.5;RPL19A-GFP pick2=102.1;CIT2 GFP CP2=99.5;AGP1 GFP CP2=97.2
C#CCOc1c(Cl)cc(C2C3=C(CCCC3=O)N(CC(=O)O)C3=C2C(=O)CCC3)cc1OC	32.6	79.9	87.5	117.3	-0.1	51.9	·	LAP4 cherry2=104.2;MEP2 cherry2=117.0;RPL19A-GFP pick2=101.5;CIT2 GFP CP2=111.2;AGP1 GFP CP2=99.0
O=C1C(Cl)=C(Nc2ccccc2O)C(=O)N1c1ccccc1	104.2	102.0	114.5	107.4	0.4	98.3	0.1
CC(C)(C)C1CCc2sc(-c3nnc(CCl)o3)cc2C1 (stereo not given)	64.0	102.4	60.0	94.0	-0.1	61.7	·	LAP4 cherry2=114.2;MEP2 cherry2=111.8;RPL19A-GFP pick2=99.3;CIT2 GFP CP2=119.6;AGP1 GFP CP2=88.2
O=C1CN(CC(=O)NC(=O)NCc2ccccc2)CCN1	94.6	101.1	86.7	96.9	-0.2	103.0	·
COc1cc(/C=C/C(=O)OCC(=O)NCc2ccccc2OC)ccc1O	101.9	78.9	93.7	93.3	-0.1	88.3	·
COc1ccccc1-c1cc(Nc2cc(C)[nH]n2)nc(NCc2ccccc2)n1	·	·	·	·	·	·	·	TORC1 bypass gr=3
COc1ccc(-c2[nH]c3ccccc3c2SCCNC(=O)c2ccccc2)cc1	140.2	147.7	216.8*	662.0*	0.1	66.4	·	LAP4 cherry2=98.1;MEP2 cherry2=99.8;RPL19A-GFP pick2=100.0;CIT2 GFP CP2=97.2;AGP1 GFP CP2=99.6
COc1cc(/C=C2\CC/C(=C\c3cc(OC)c(O)c(OC)c3)C2=O)cc(OC)c1O	104.9	125.9	138.3	184.5*	0.8	97.5	2.73	LAP4 cherry2=146.2;MEP2 cherry2=141.4;RPL19A-GFP pick2=111.2;CIT2 GFP CP2=165.1*;AGP1 GFP CP2=111.3
Cc1c(NC2=C(Cl)C(=O)N(c3ccccc3)C2=O)c(=O)n(-c2ccccc2)n1C	98.6	95.4	142.7	96.9	-0.2	97.3	0.4
CCOc1cc(C(=O)NCC(=O)N2CCC3(CC2)NCCc2[nH]cnc23)cc(OCC)c1OCC	101.7	102.5	95.9	101.8	0.1	100.4	·
Cc1ccc(N(C)C(=O)n2cnc3ccccc32)cc1	101.9	87.3	95.3	94.0	0.0	94.4	·
Cc1cnc(CNC(=O)CC2C(=O)NCCN2Cc2cccc(F)c2F)cn1 (stereo not given)	100.1	101.3	93.7	86.9	0.1	101.0	·
O=C1ON=C(c2ccccc2)/C1=C/c1ccc(-c2ccccc2[N+](=O)[O-])o1	86.1	87.9	179.1*	91.4	-0.1	85.9	0.6	LAP4 cherry2=150.3*;MEP2 cherry2=117.0;RPL19A-GFP pick2=99.5;CIT2 GFP CP2=105.7;AGP1 GFP CP2=97.6
Cc1ccc(CCN2CC(C(=O)NCCN3CCCCCC3)CC2=O)cc1 (stereo not given)	97.8	106.1	95.7	99.8	-0.1	98.0	·
CCOC(=O)CCS(=O)(=O)c1nc(-c2ccccc2)cc(C(F)(F)F)n1	130.2	98.9	185.2*	144.7	0.0	90.4	0.4	s288c autofl DR=0.24;TORC1 bypass gr=3
COc1cccc(C2C(C(=O)Nc3nc4ccccc4s3)=C(C)NC3=C2C(=O)CC(C)(C)C3)c1OC (stereo not given)	91.4	94.7	89.5	98.2	0.2	92.9	·
Cc1ccc(NC(=O)CCc2ccccc2)cc1S(=O)(=O)N1CCOCC1	111.5	88.1	151.1*	108.9	0.0	88.2	0	LAP4 cherry2=101.2;MEP2 cherry2=99.6;RPL19A-GFP pick2=98.9;CIT2 GFP CP2=101.5;AGP1 GFP CP2=98.6
CC(=O)SC(C[N+](=O)[O-])c1cn(C(C)=O)c2ccccc12 (stereo not given)	101.2	83.3	229.3*	97.7	0.1	92.7	0.41	s288c autofl DR=0.83;TORC1 bypass gr=3
O=C(/C=C/c1cccc(Cl)c1)c1nc2ccccc2[nH]1	75.7	68.5	228.5*	84.1	0.0	79.0	2.7	LAP4 cherry2=235.5*;MEP2 cherry2=148.5;RPL19A-GFP pick2=77.5;CIT2 GFP CP2=141.8;AGP1 GFP CP2=82.7
C=CCN1CCN(C(=O)c2ccc3c(c2)OCO3)CC1	108.8	156.7*	95.7	108.3	0.4	99.6	·	LAP4 cherry2=104.2;MEP2 cherry2=103.1;RPL19A-GFP pick2=97.4;CIT2 GFP CP2=100.1;AGP1 GFP CP2=102.7
Cc1cc(NC(c2ccc(Cl)cc2)c2ccc3cccnc3c2O)no1 (stereo not given)	91.8	78.8	151.4*	101.5	0.0	94.8	0
O=C(NCc1cccc(C(F)(F)F)c1)C1CC(c2ccc(C(F)(F)F)cc2)=NO1 (stereo not given)	96.3	93.9	88.7	97.6	0.0	95.5	·
